Assay results from the supplement of paper PMC6555819.

Key:
Test in all cases: PBM binding z-score (relative to random genomic background probes); higher = stronger binding; sequences stand for … in GC…GCGATTGACAGCGTAGAATGAAGG
[1] = tested on: RARb homodimer (NR concentration 270 nM)
Summary of the method: (§1)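 Ligand-free nuclear receptor dimers were bound for 1 h to custom Agilent 4×180K protein-binding microarrays. Detection used antibodies against each partner (one per run). Binding z-scores rest on regression-normalized fluorescence, with random background probes as the reference.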

[2] = tested on: RARg:RXRa (NR concentration 270 nM, RXRa partner concentration 90 nM)
Summary of the method: as §1

[3] = tested on: RARg homodimer (NR concentration 270 nM)
Summary of the method: as §1

[4] = tested on: RXRa DBDmut IVT, anti-RXR (DBD mutation: RXRa K156A/R161A, NR concentration 90 nM)
Summary of the method: as §1

[5] = tested on: RXRa homodimer (NR concentration 180 nM)
Summary of the method: as §1

[6] = tested on: THRa:RXRa (NR concentration 90 nM, RXRa partner concentration 90 nM)
Summary of the method: as §1

[7] = tested on: THRa homodimer (NR concentration 90 nM)
Summary of the method: as §1

[8] = tested on: VDR:RXRa (NR concentration 270 nM, RXRa partner concentration 90 nM)
Summary of the method: as §1

[9] = tested on: VDR homodimer (NR concentration 270 nM)
Summary of the method: as §1

Sequence	PBM binding z-score [1]	PBM binding z-score [2]	PBM binding z-score [3]	PBM binding z-score [4]	PBM binding z-score [5]	PBM binding z-score [6]	PBM binding z-score [7]	PBM binding z-score [8]	PBM binding z-score [9]
CGAACTAGGTAATCCAGGACAGTGAATACATTGA	-0.194	0.0775	0.29	0.502	-0.0168	1.85	0.946	0.209	-0.254
GGAACGAGGGCAAAGTTGCTAGCATCTGTCGACG	1.09	1.27	1.73	2.63	1.07	0.852	-0.505	1.01	1.46
TCTTGTAGATCCATAGAGGTTAAGAAAGTGCGCT	1.25	0.611	0.378	0.691	1.1	1.07	-0.276	1.69	0.319
CGTTCAAGGTCAGAGAGGTCAGTGAATGCCGAGT	5.35	6.32	7.17	3.83	5.61	4.37	3.21		5.8
GCTCGGAGGACAAGGGCAGAGCTTTGTCCGTAGA	0.567	-0.153	0.628	-0.927	-0.428	0.387	-0.399	-0.692	-0.558
TCTAGCAGGCCAGAGCGTCACTCAAGAGGTACGG	-0.99	-0.32	-0.282	-0.0985	-0.0625	-1.43	-1.22	-0.608	-0.792
CGGACTAGGTCATTGACAGGACAGTGAATAGTAA	2.48	4.64	4.39	2.41	2.38	2.85	0.733	2	1.23
CGTCAAAGTTCAACTTAGGTAACGTAAAGCACGC	4.13	6.16	6.72	4.76	5.38	5.19	0.769	4.56	4.21
TCGAGTAGGTTACCAATGGGTCATTCAGCTTTCT	2.41	3.58	1.68	0.573	2.18	1.62	-0.434	1.85	0.102
CCAACTAGGTCATCCAGGACAGTGAATACATTGA	3.44	3.88	4.83	2.49	2.77	3.79	2.61		2.63
TCTGCTAGGTCAACCATGGTCAGCTAATCTGCTA	3.53	4.4	5.7	1.05	3.24	3.78	1.03	2.27	-0.484
AGAATGAGGTTATACGTCGATCAGGGAAGAAAGT	0.644	1.73	0.993	1.69	2.07	2.01	0.495	1.29	0.866
TCTTGTAGATCAACAGGAGGCTAAGAAAGATCGA	-0.642	0.0636	-0.13	0.0884	-0.111	-0.56	-1.25	-0.0159	-0.893
AGTCCAAGTTCATCTAGGTAACGTAAGATATGCT	2.25	2.91	3.37	4.78	2.26	2.76	0.459		5.97
ATCTCTAGGTAAAGATAGTTCAGTGCATGCAAAT	1.11	0.406	0.733	-0.0342	0.191	0.926	0.229		1.15
CCGAGTAGCTTATGGGGCATTCAGGCAACGGTGA	-0.2	-0.278	-0.43	0.0685	-0.245	-0.153	-0.655		-0.541
ACGAGCAGGCCAAGGGTCACTCAAGATTAGTCCG	3.96	4.21	4	0.0917	4.07	2.69	0.262		0.916
ACTGGGAGGACAAAGGTCAGAGCTACGCCAGTGA	4.78	6.22	5.14	1.06	5.47	3.85	1.25		1.41
CCAGACAGGTGTGAAGGTAACTCAGCCTCGATTA	0.327	-0.276	-0.122	0.399	-0.117	0.116	0.347		0.0431
ATCTCTAGGTAAAAGTTCCGTGAATCCCGAGGAT	-0.157	0.0505	0.279	0.162	0.162	0.383	0.302		0.13
AGAATGAGGTTAAGATAAGGGAAACAGAATACAT	1.07	2.11	1.69	0.785	2.6	2.71	1.05		0.183
CCTACTGGGGCATAAGGTTACCATAAGCCAGCCC	1.86	1.78	1.29	-0.346	1.17	2.05	0.894		-0.339
AGTCAAAGTTCATCTAGGAAACGTAAGATATGCT	3.89	5.45	6.42	4.79	4.58	1.98	-0.21		4.34
TTACCAAGGTGCAGGTCGTTGATCCCTCTGTAGA	0.634	0.0227	-0.225	0.43	0.481	0.675	0.0392		0.805
ATCTCTAGGTAAGACTCAGTTCTGTGAAGAACGC	0.00747	-0.271	0.0813	0.193	-0.166	0.394	0.633		0.278
CCGAGTAGGTTATGGAGCATTCAGGCAACGGTGA	0.461	0.362	0.489	0.355	0.308	0.145	0.277		0.244
CGAACTAGGTCATTGACAGGACAGTGAGTAGTAA	2.57	4.39	4.12	2.41	2.42	2.81	0.505		0.794
